# Shown is part of a subset that was picked to be rich in the strongest signals.
# Assays:
# Assay in all cases: glycan array binding signal (z-score within array); higher = stronger binding
# Settings in all cases: glycan notation: IUPAC condensed, linker removed
# [1] = tested on: Gal(a1-3)Gal(b1-4)GlcNAc(b1-3)GalNAc
# Procedure, shortened: (§1)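 Negative Z-scores can be read as non-binding. The Z-score is calculated within each array and then averaged across arrays of one protein sequence at different concentrations or buffers and across linkers. Arrays, 3228 in all, were curated from the Consortium for Functional Glycomics database and kept only where the protein sequence was available.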
# [2] = tested on: Gal(a1-3)[Gal(a1-4)]Gal(b1-4)GlcNAc
# Procedure, shortened: as §1
# Gal(b1-2)Gal = tested on: Gal(b1-2)Gal
# Procedure, shortened: as §1
# [3] = tested on: Gal(b1-3)GalNAc(a1-3)[Fuc(a1-2)]Gal(b1-4)Glc
# Procedure, shortened: as §1
# [4] = tested on: Gal(a1-3)Gal(b1-4)GlcNAc(b1-6)GalNAc
# Procedure, shortened: as §1
# Gal(a1-6)Glc = tested on: Gal(a1-6)Glc
# Procedure, shortened: as §1
# Gal(a1-3)Gal(b1-4)GlcNAc = tested on: Gal(a1-3)Gal(b1-4)GlcNAc
# Procedure, shortened: as §1
# [5] = tested on: Gal(a1-3)Gal(b1-4)[Fuc(a1-3)]GlcNAc(b1-2)Man(a1-3)[Gal(a1-3)Gal(b1-4)[Fuc(a1-3)]GlcNAc(b1-2)Man(a1-6)]Man(b1-4)GlcNAc(b1-4)GlcNAc
# Procedure, shortened: as §1
# [6] = tested on: Gal(b1-3)GalNAc(a1-3)[Fuc(a1-2)]Gal(b1-4)GlcNAc
# Procedure, shortened: as §1
# Gal(b1-3)GalNAc = tested on: Gal(b1-3)GalNAc
# Procedure, shortened: as §1
# [7] = tested on: Gal(a1-3)Gal(b1-4)[Fuc(a1-3)]GlcNAc
# Procedure, shortened: as §1
# [8] = tested on: Gal(b1-3)GalNAc(b1-4)Gal(b1-4)Glc
# Procedure, shortened: as §1
# Gal(a1-3)Gal = tested on: Gal(a1-3)Gal
# Procedure, shortened: as §1
# Gal(a1-4)Gal(b1-4)GlcNAc = tested on: Gal(a1-4)Gal(b1-4)GlcNAc
# Procedure, shortened: as §1
# Gal(a1-4)Gal(b1-4)Glc = tested on: Gal(a1-4)Gal(b1-4)Glc
# Procedure, shortened: as §1
# Gal(a1-4)GlcNAc = tested on: Gal(a1-4)GlcNAc
# Procedure, shortened: as §1
# Gal(b1-3)GalNAc(b1-3)Gal = tested on: Gal(b1-3)GalNAc(b1-3)Gal
# Procedure, shortened: as §1
# [9] = tested on: Gal(b1-3)GalNAc(b1-3)Gal(a1-4)Gal(b1-4)Glc
# Procedure, shortened: as §1
# [10] = tested on: Gal(b1-3)GalNAc(b1-4)[Neu5Gc(a2-3)]Gal(b1-4)Glc
# Procedure, shortened: as §1
substance,measurement,setting,value
"BambL (Burhholderia ambifaria), Q0B4G1",glycan array binding signal (z-score),[1],-0.314
same,glycan array binding signal (z-score),[2],-0.316
same,glycan array binding signal (z-score),Gal(b1-2)Gal,-0.304
same,glycan array binding signal (z-score),[3],-0.278
"Wza (Escherichia coli), P0A930",glycan array binding signal (z-score),[4],3.84
same,glycan array binding signal (z-score),Gal(a1-6)Glc,3.12
Actinohivin (Actinomycete K97),glycan array binding signal (z-score),Gal(a1-3)Gal(b1-4)GlcNAc,-0.163
same,glycan array binding signal (z-score),[5],0.092
same,glycan array binding signal (z-score),[6],-0.176
"SpGH101 (Streptococcus pneumoniae), Q8DR60",glycan array binding signal (z-score),Gal(a1-3)Gal(b1-4)GlcNAc,-0.162
same,glycan array binding signal (z-score),[6],1.71
same,glycan array binding signal (z-score),[3],2.88
same,glycan array binding signal (z-score),Gal(b1-3)GalNAc,8.17
AgI/II Vhelical-GFP (Streptococcus mutans),glycan array binding signal (z-score),[5],-0.151
same,glycan array binding signal (z-score),[7],-0.245
same,glycan array binding signal (z-score),Gal(a1-6)Glc,-0.194
same,glycan array binding signal (z-score),[8],-0.139
LcI (Legionella pneumophila),glycan array binding signal (z-score),Gal(a1-3)Gal,-0.38
same,glycan array binding signal (z-score),Gal(a1-4)Gal(b1-4)GlcNAc,-0.363
same,glycan array binding signal (z-score),Gal(b1-2)Gal,4.02
Epa22,glycan array binding signal (z-score),Gal(a1-4)Gal(b1-4)Glc,-0.375
same,glycan array binding signal (z-score),Gal(a1-4)GlcNAc,10.5
same,glycan array binding signal (z-score),Gal(b1-3)GalNAc(b1-3)Gal,2.8
same,glycan array binding signal (z-score),[8],2.6
same,glycan array binding signal (z-score),Gal(b1-3)GalNAc,1.46
AgI/IIC123-GFP (Streptococcus mutans),glycan array binding signal (z-score),Gal(a1-4)GlcNAc,0.706
"GspB (Streptococcus gordonii), Q939N5",glycan array binding signal (z-score),[9],3.02
"MIC3-MAR1b (Eimeria tenella), B6VCV4",glycan array binding signal (z-score),[10],-0.47
